Several values for one entry are separate records, joined by “and”; a condition that tells them apart may be missing. Equal entries are not always repeated. About 83,000 compounds went through this panel and 20% of them were active in at least one assay; those are over-represented in the sample as a whole.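 Testing used 96-well plates and a 48-hour single-concentration exposure. Example: -40 means 40% of the starting cells died.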 Values without a mark were called inactive. Activity calls are given as the source filed them. How the source made its calls: active means growth percent below 10; inactive means the rest.
Each compound was assayed on IGROV1 ovarian (assay: NCI-60 one-dose screen, 48 h (100 = growth as untreated, 0 = no growth, -100 = all killed)). Details: 10 µM unless noted.
Cc1ccc(Cl)cc1NC(=O)N/C(N)=N/c1nc2ccccc2s1 was tested, and the growth was -4.38% (active).
For Nc1cc(-c2c[nH]c3ccc(Cl)cc23)nc2cc(-c3c[nH]c4ccccc34)nn12, the growth was 2.75% (active).
In the case of COc1cc(CNC(=O)C[C@H](C)CCC=C(C)C)ccc1OCc1cn(-c2ccc(Cl)c(Cl)c2)nn1, the growth is reported as 83.1%.
With C[C@@H](Nc1c(C#N)cnc2ccc(-c3cnc4[nH]ncc4c3)cc12)c1ccccc1 the growth was -60.6% (active).
With COc1ccc(C2=NN(C(=O)[C@H]3[C@@H](c4ccco4)c4sc(=O)[nH]c4S[C@@H]3C)C(c3ccc4ccccc4c3)C2)cc1 (stereo partly drawn) the growth was 45.6%.
In the case of Cc1cc(C)c2[nH]c(=O)c(C(c3nnnn3Cc3ccc4c(c3)OCO4)N3CCN(C)CC3)cc2c1 (stereo not drawn), the growth is reported as 111%.
For COc1ccc(NC(=O)N/N=C/c2c[nH]c3ccccc23)cc1, the growth was 40.8%.
COc1ccc2[nH]c(O)c(N=NC(=O)c3ccc4nc(-c5ccc(Cl)cc5)[nH]c4c3)c2c1 showed a growth of 78.1%.
Cc1ccc(O)cc1Nc1nc(SCCN2CCOCC2)nc2c1cnn2CC(Cl)c1ccc(Br)cc1 (stereo not drawn) was tested, and the growth was -1.66% (active).
For CCOc1ccccc1[C@H]1C(C(=O)c2ccc(Cl)cc2)C2(N[C@@H]1c1ccccc1)C(=O)Nc1ccc(Br)cc12 (stereo partly drawn), the growth was 1% (active).
In the case of CC1(C)CC(=O)C2=C(C1)OC(N)=C(c1nc3ccccc3[nH]1)C2c1ccc(Cl)cc1 (stereo not drawn), the growth is reported as 62.3% and 108%.
In the case of COc1ccc(-c2cc(C(=O)N=Nc3c(O)[nH]c4ccc(Cl)cc34)c3ccccc3n2)cc1OC, the growth is reported as 93%.
COc1ccc2c(c1)c(-c1cc(N)n3nc(-c4c[nH]c5ccccc45)cc3n1)cn2C was tested, and the growth was -62.4% (active).
Cc1ccc2c(c1)nc(-c1ccccc1)n2CC(=O)N=Nc1c(O)[nH]c2ccc(Cl)cc12 was tested, and the growth was -86% (active).
CS(=O)(=O)Nc1cccc(-n2c(COc3ccc(OC(F)(F)F)cc3)nc3ccccc32)c1 was tested, and the growth was 56.4% and 111%.
With Oc1ccc(Cl)c(Nc2nc(SCCN3CCOCC3)nc3c2cnn3CC(Cl)c2ccc(Br)cc2)c1 (stereo not drawn) the growth was 1.12% (active).
In the case of COc1ccccc1NC(=O)N/N=C/c1c[nH]c2ccccc12, the growth is reported as 38.7%.
With Nc1cccc(-n2c(COc3ccc(I)cc3)nc3ccccc32)c1 the growth was 46.8% and 107%.
For O=C1CCC(N2C(=O)c3cccc(NCCCCCC(=O)N4CCN(c5ccc6nc7c(nc6c5C(F)(F)F)C(=O)c5ncccc5C7=O)CC4)c3C2=O)C(=O)N1 (stereo not drawn), the growth was -75.4% (active).
OCCn1cc(-c2nc3ccc4[nH]ncc4c3c3c2CCCC3)cn1 was tested, and the growth was 52%.
Cc1ccc(N=Nc2c(N)nn3c(-c4cc5cc(Br)ccc5oc4=O)ccnc23)cc1 showed a growth of 45.2%.
With COc1ccc(C(=O)C[n+]2cccc3c4ccccc4ccc32)cc1 the growth was 67.4%.
CCCCCCCCCc1ccc(C(=O)Nc2cc(C)ccc2C(=O)OC)cc1 showed a growth of 118%.
Compound Cc1nc(Nc2ccccn2)sc1C1=NNC(c2ccccc2F)C1 (stereo not drawn) has a growth of 64.2%.
Work on NS(=O)(=O)c1ccc(Nc2nc(N/N=C/c3cc(Br)c(O)c(Br)c3)nc(Nc3ccccc3)n2)cc1 yielded a growth of 59.5%.
C=CC(=O)Nc1ccc(C(=O)/C=C/c2ccc(N(C)C)cc2)c(O)c1 was tested, and the growth was 15.8%.
Compound CCCCCCCCc1ccc(C(=O)Nc2cccc(O)c2)cc1 has a growth of 85.6%.
In the case of Clc1ccc(-c2nc3c4c(-c5ccccc5)c(-c5ccccc5)n(Cc5ccccc5)c4ncn3n2)cc1, the growth is reported as 16.1%.
Compound Nc1nn2c(-c3cc4cc(Br)ccc4oc3=O)ccnc2c1N=Nc1ccc(S(N)(=O)=O)cc1 has a growth of 93.1%.
Work on Cc1ccc(C(=O)Nc2cc(-n3ccnc3)cc(C(F)(F)F)c2)cc1-n1cc(-c2cnc3cccnn23)nn1 yielded a growth of 104%.
Work on Cc1cccc(C)c1Nc1nnc(-c2c[nH]c3ccccc23)o1 yielded a growth of 89%.
Work on COc1cc(CNC(=O)C[C@H](C)CCC=C(C)C)ccc1OCc1cn(-c2cccc(C(F)(F)F)c2)nn1 yielded a growth of 102%.
CC1=C(C(=O)OCc2ccccc2)C(c2ccc(N(C)C)cc2)n2c(nc3ccccc32)N1 (stereo not drawn) was tested, and the growth was 84%.
With CCc1ccc(SC2c3cc(OC)ccc3Oc3nc(N)c(C#N)c(N)c32)cc1 (stereo not drawn) the growth was -69.6% (active).
In the case of CCCn1c(NC(=O)c2cccc(C(N)=O)c2)nc2cc(CN3CCCCC3)ccc21, the growth is reported as 88.5%.
Compound C/C(=N/O)c1ccc(NC(=O)CSc2nnc(-c3ccc(-c4nc5ccc(Cl)cc5[nH]4)cc3)o2)cc1 has a growth of 34.5%.
CC[C@@]12CC(C(=O)OC)=C3Nc4cc5c(cc4[C@@]34CCN(C[C@H]3O[C@H]31)[C@@H]24)[C@@H]1[C@H](O5)[C@@H](O)[C@@]2(CC)CC(C(=O)OC)=C3Nc4cc(O)ccc4[C@@]34CCN1[C@@H]24 was tested, and the growth was -65.8% (active).
For N#Cc1c(-c2ccc(F)cc2)nc(SCc2ccccc2)nc1N1CCNCC1, the growth was -95.6% (active).
